This passage reports inhibition results from ChEMBL document CHEMBL1961873, “Compounds: GSK PKIS; Assays: Nanosyn kinase panel” (2012).

Several values for one entry are separate records, joined by “and”; a condition that tells them apart may be missing. Equal entries are not always repeated.

A word on the inhibition: it is the relative decrease from the control value, in per cent.
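Note: PKC-beta1 splice variant of the enzyme, figure reported as mean inhibition, measured within the GSK PKIS kinase profiling panel.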

For the assay, the target named is Protein kinase C beta type (Homo sapiens) (UniProt P05771). The conditions noted are these: at 0.1 µM.
Sequence of Protein kinase C beta type (Homo sapiens) (P05771 2-671 limits assumed): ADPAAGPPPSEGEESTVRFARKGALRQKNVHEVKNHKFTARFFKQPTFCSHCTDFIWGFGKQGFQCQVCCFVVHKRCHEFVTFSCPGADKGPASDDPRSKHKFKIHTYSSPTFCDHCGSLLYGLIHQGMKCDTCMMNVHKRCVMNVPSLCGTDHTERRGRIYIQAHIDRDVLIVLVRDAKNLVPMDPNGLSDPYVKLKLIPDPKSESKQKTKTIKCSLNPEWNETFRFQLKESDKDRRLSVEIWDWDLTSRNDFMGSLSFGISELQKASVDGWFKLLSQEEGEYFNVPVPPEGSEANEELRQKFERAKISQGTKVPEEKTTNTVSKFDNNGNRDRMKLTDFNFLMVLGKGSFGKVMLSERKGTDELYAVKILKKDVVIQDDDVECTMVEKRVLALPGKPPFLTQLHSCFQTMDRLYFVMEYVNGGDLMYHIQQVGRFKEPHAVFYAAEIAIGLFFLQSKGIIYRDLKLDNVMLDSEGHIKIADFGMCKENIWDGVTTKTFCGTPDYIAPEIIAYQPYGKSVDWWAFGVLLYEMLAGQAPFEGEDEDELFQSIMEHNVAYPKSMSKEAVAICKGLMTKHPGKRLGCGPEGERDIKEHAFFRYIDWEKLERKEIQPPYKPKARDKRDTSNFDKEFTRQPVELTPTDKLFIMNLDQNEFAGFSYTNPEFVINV
On to `CCCNc1cccc(-n2ncc3c(N/N=C/c4ccncc4)ncnc32)c1`, for which the inhibition is 1.35%.
With `O=C(O[C@H]1CN[C@H](C#Cc2cc3ncnc(Nc4ccc(OCc5cccc(F)c5)c(Cl)c4)c3s2)C1)N1CCOCC1`, the inhibition was 1.43%.
In the case of `Cc1cc(O)cc(C)c1/C=C/c1cncc(C(=O)OC(C)(C)C)c1`, the inhibition is 0.46%.
For `O=C(O[C@H]1CN[C@H](C#Cc2cc3ncnc(Nc4ccc5c(cnn5Cc5ccccc5)c4)c3s2)C1)N1CCOCC1`, the inhibition is -0.18%.
For `Cc1ccc(-c2cc3c(NC(=O)C4CC4)ncnc3o2)cc1`, the inhibition turned out to be 2.14%.
With `COc1cc(Nc2ncc(-c3ccccc3)o2)cc(OC)c1`, the inhibition is 0.24%.
As for `CCOc1ccc2c(-c3ccnc(Nc4cc(OC)cc(C(F)(F)F)c4)n3)cnn2n1`, the inhibition was determined as 5.55%.
For the compound `COC(=O)Nc1nc2ccc(Oc3ccc(NC(=O)Nc4cc(C(F)(F)F)ccc4F)cc3)cc2s1`, the inhibition came to 1.64%.
Turning to `COC(=O)Nc1nc2cc(Oc3ccc(NC(=O)Nc4ccccc4)cc3)ccc2[nH]1`, the inhibition came out at 1.53%.
As to `CCn1c(-c2nonc2N)nc2cncc(C(=O)NCCNC)c21`, the inhibition stood at 61.1%.
As to `COc1ccc(Nc2ncc(-c3ccccc3)o2)cc1OC`, the inhibition is -0.02%.
Then `N#Cc1ccc2c(-c3ccnc(NC4CC4)n3)c(-c3ccc(F)cc3)nn2c1`, with -1.19%; and `Fc1cccc(COc2ccc(Nc3ncncc3C#Cc3ccccc3)cc2Cl)c1`, with 1.01%.
For the compound `CNC(=O)c1ncccc1Nc1nc(Nc2cc3c(cc2OC)CCCN3C(=O)CN(C)C)nc2[nH]ccc12`, the inhibition was 1.41%.
Then `NS(=O)(=O)c1cccc(N/C=C2\C(=O)Nc3ccccc32)c1`, with -0.22%; and `CS(=O)(=O)CCNCc1ccc(-c2ccc3ncnc(Nc4ccc(OCc5ccccc5)cc4)c3c2)o1`, with 1.41%; and `Cn1c(-c2nonc2N)nc2cnccc21`, with 7.33%.
Consider `CS(=O)(=O)CCNCc1ccoc1-c1ccc2ncnc(Nc3ccc(OCc4ccccc4)cc3)c2c1`, for which the inhibition is -0.13%.
For the compound `CN1CCN(Cc2ccc(-c3cc4ncnc(Nc5ccc(OCc6cccc(F)c6)c(Cl)c5)c4s3)o2)CC1`, the inhibition was -1.25% and 0.04%.
As to `CC(C)c1ccc(-c2cc(-c3c[nH]nc3-c3ccccn3)ccn2)cc1`, the inhibition was 2.16%.
For `Nc1ncnc2occ(-c3ccc(NC(=O)Nc4cc(C(F)(F)F)ccc4F)cc3)c12`, the inhibition is 1.05% and -0.26%.
Consider `COc1ccc2ncn(-c3cc(O[C@H](C)c4ccccc4C(F)(F)F)c(C(N)=O)s3)c2c1`, for which the inhibition came out at 0.44%.
For the compound `N#Cc1cccc(Nc2ncc(-c3ccccc3)o2)c1`, the inhibition came out at 0.7%.
As to `CS(=O)(=O)Nc1ccc(-c2ccc3c(NC(=O)C4CC4)n[nH]c3c2)cc1`, the inhibition is -0.7%.
As for `Cc1nnc(-c2cccc(-c3ccc(C(=O)NCC4CC4)cc3)c2)o1`, the inhibition was 2.27%.
Take `CC1(C)CC(n2cnc(-c3ccc(F)cc3)c2-c2ccnc(N)n2)CC(C)(C)N1`: the inhibition turned out to be 1.89%.
For `CC1=C(C(=O)Nc2ccc3[nH]nc(C)c3c2)C(c2ccc(C(F)(F)F)cc2)CC(=O)N1` (stereo unspecified) the value was -0.41%.
Take `NC(=O)c1ccc2c(-c3ccnc(NCCCO)n3)c(-c3ccc(F)cc3)nn2c1`: the inhibition turned out to be 2.42%.
Turning to `COc1cc(N2CCN(C(C)C)CC2)ccc1Nc1nc(Nc2cccc3ncccc23)c2cc[nH]c2n1`, the inhibition is -0.38%.
Then `FC(F)(F)CNc1nccc(-c2cnn3ncccc23)n1`, with 1.27%.
For the compound `CCN1CCC(C(=O)Nc2n[nH]c3nnc(-c4cccc(F)c4F)cc23)CC1`, the inhibition was -0.34%.
